Tg IFNy HTS = blocks Toxoplasma gondii growth in the presence of IFN-gamma; Toxoplasma gondii growth in IFN-gamma-treated host cells; stronger effect = lower value; activity change, negative = inhibition, % (no concentration beside the values); actives 3.8% (n = 69,000); AID 1259416; in the data active means activity change below about -70%, passing the limit was not always enough;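 further: host cells are HeLa cells infected with Toxoplasma gondii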
Numbers without * were called inactive; ! = a repeat was not active. Shown is part of a subset that was picked to be rich in hits.

SMILES	Tg IFNy HTS
O=C(Nc1ncc(SCCN2CCCC2)s1)[C@]1(c2ccc(S(=O)(=O)C3CC3)cc2)C[C@H]1C1CCCCC1	-73.1*
Cn1cc(C[C@@H]2[C@H](N3CCOCC3)CCN2C(=O)c2ccco2)cn1	22.3
c1ccc(-n2nnnc2CSc2nc3ccccc3[nH]2)cc1	-0.7
COc1cc(OC(C)=O)c(-c2cc(OC(C)=O)c(OC)cc2OC(C)=O)cc1OC(C)=O	103.8
CNC(=O)c1nc2c(s1)CCN(C(=O)NCc1ccccc1)CC2	66.1
CCS(=O)(=O)N1CCc2nc(-c3cccc(F)c3)nc(NC3CC3)c2C1	-34.8
CN(Cc1cc(C(C)(C)C)n[nH]1)c1nccc(N2CCCC(O)C2)n1 (stereo unspecified)	-7.3
Cc1cccc(N2CCC3(CCC(=O)N3CC(=O)N(C)C)CC2)n1	1.5
Cc1cc(C(=O)N2CCC(c3cc4c(ncn4C)c(NCC4CC4)n3)CC2)ccc1Cl	-85.0*
O=C(CSc1ccccn1)c1ccc(OCc2ccc(F)cc2)cc1	-22.6
CSc1cccc(NC(=O)c2nc(Nc3cccc(C)c3)c3ccccc3n2)c1	-82.2*
CNC[C@H]1OCCCC[C@@H](C)Oc2ccc(N)cc2C(=O)N([C@H](C)CO)C[C@H]1C	-9.6
C#C[C@]1(O)CCC2C3CCC4=CC(=O)CC[C@@H]4C3CC[C@@]21C (stereo partly specified)	-81.0*
CN1CC=C(C2CCN(C(=O)/C=C/c3ccccc3)CC2)CC1	-11.6
CC(=O)Nc1ccc(C)c(NC(=S)Nc2ccc(Cl)c(Cl)c2)c1	23.4
CC(=O)c1ccc(OCC(O)CN2CCN(C(c3ccccc3)c3ccccc3)CC2)cc1 (stereo unspecified)	-61.2
Cc1ccc(-c2nnc(-c3nc(NCc4cccc(C)c4)c4ccccc4n3)o2)cc1	23.7
O=C(Nc1cnn(-c2ncncc2N2CCCCC2)c1)C1CCCC1	-33.3
O=C(NCCN1CCCCC1)C1CN(S(=O)(=O)c2cccnc2)CC12CCCCC2 (stereo unspecified)	75.3
COCc1cncc2c1CCN(C(=O)c1ccncc1)C2	-97.9*
COc1ccc(-c2nc3sc4c(c3c(=O)[nH]2)CCCC4)cc1	-87.1*
CC(=O)N1CCC2(CC1)Nc1ccccc1NC2=O	46.2
Fc1ccc(C2Oc3ccc(Cl)cc3C3=C2C(c2ccccc2)n2ncnc2N3)cc1 (stereo unspecified)	-22.6
COc1ccc(-c2nc(N3CCCC3)c3ccccc3n2)cc1	-62.7
Clc1cc2c(c(CSc3ccccc3C3=NCCCN3)c1)OCOC2	37.8
SMILES	Tg IFNy HTS
CC(=O)N1CCC(C(=O)N2CCc3cc(-c4csc(C5CC5)n4)ccc32)CC1	44.9
Cc1ccccc1CC(=O)Nc1ccc(-c2nc(Cn3cccn3)c(C)o2)cc1	31.8
O=C1N(Cc2ccccc2)C(=O)C2(CCN(Cc3ccsc3)CC2)N1CCc1ccccc1	-63.6
CCOC(=O)c1nn(Cc2ccccc2)c2c1CN(Cc1cccn1-c1cccnc1)CC2	-47.3
Cc1cc(-n2cnnc2)ncc1-c1ccc(C(C)N2CCCC2)cc1 (stereo unspecified)	-5.2
O=C(c1ccc(Br)cc1)N1CCc2c([nH]c3ccccc23)C1c1cccnc1 (stereo unspecified)	-85.6*
CCOc1ccc(-c2nccn2CCc2cn[nH]c2)cn1	-6.2
Cc1ccc(-c2nc(Cn3nnc(-c4nc(-c5ccccc5C)no4)c3C)c(C)o2)cc1	-27.4
N#Cc1cccc(S(=O)(=O)N2CCC3(CC2)Nc2ccc(Cl)cc2-n2cccc23)c1	-2.1
COCC(=O)N1CC2(CN(S(C)(=O)=O)C2)c2c(n(C)c3cc(OC)ccc23)[C@H]1CO	279.3
CNCCC=C1c2ccccc2CCc2ccccc21	-87.9*!
O=C(CN1CCC(O)(CN2CCOc3ccccc32)CC1)CC12CC3CC(CC(C3)C1)C2	28.4
CCCn1cnc(NCc2cccc(OCc3cccnc3)c2)n1	10.2
CCc1nc(C)c(C(=O)N(C)Cc2csc(C(C)C)n2)o1	-91.7*
Cc1nc(-c2ccc(F)cc2)sc1CCNC(=O)c1ccccc1	-25.7
O=C(NCc1cc(F)cc(F)c1)c1c(O)c2cccnc2n(-c2cccc(F)c2)c1=O	106.0
CCc1ccc(S(=O)(=O)NCCc2sc(-c3ccc(OC)c(OC)c3)nc2C)s1	341.1
Cc1nc(-c2cnn(C)c2)nc2c1CN(S(C)(=O)=O)CC2	-21.0
Cc1onc(-c2c(F)cccc2Cl)c1C1=NCCO1	10.7
CN(C)C(=O)CN1CCC2(CC1)CN(C(=O)c1cccn1C)Cc1ccccc12	5.9
Cc1ncsc1CCC(=O)N1CCOC(C(F)(F)F)C1 (stereo unspecified)	-47.8
Cc1ccc(S(=O)(=O)Nc2ccc(S(=O)(=O)Nc3nc(C)cc(C)n3)cc2)cc1	48.1
COc1cc2c(cc1OC)C(Cc1ccc(O)cc1)N(C)CC2 (stereo unspecified)	6.0
CCOc1cccc(C2c3[nH]c4ccccc4c3CCN2C(=O)c2ccc(OC)c(OC)c2)c1 (stereo unspecified)	-88.5*
